CYP2C19 inhib – inhibitors of human CYP2C19; CYP2C19 Supersomes, luciferin-H EGE luminescence, 30 min; inhibition, % at 5 µM; 96,000 compounds, 21% hits; AID 778;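 active = CYP2C19 inhibition above a set limit at 5 µM in the primary screen, cut at about 50% in these data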;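 note: plate controls were negative control wells for no effect and 2.5 mM tranylcypromine positive control for full effect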
CYP2C9 inh – inhibitors of human CYP2C9. P11712. CYP2C9 Supersomes, luciferin-H conversion, luminescence. inhibition, % at 5 µM. 96,000 compounds, 20% hits. AID 777;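 active = blocking of liver enzyme CYP2C9 beyond about 50% at 5 µM, limit read from the data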
EphB4 antag – EphB4-ephrin-B2 interaction antagonism | EphB4 LBD / TNYL-RAW-Alexa532 peptide, fluorescence polarization | inhibition, % at 7 µM | 97,000 compounds, 0.15% hits;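 active = inhibition above the screen-wide mean inhibition plus 3 SD, cut at about 15% in these data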;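 note: 0% = DMSO wells and 100% = excess unlabeled TNYL-RAW peptide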
Target sequence (P54760 whole entry, looked up, the tested form may be a part): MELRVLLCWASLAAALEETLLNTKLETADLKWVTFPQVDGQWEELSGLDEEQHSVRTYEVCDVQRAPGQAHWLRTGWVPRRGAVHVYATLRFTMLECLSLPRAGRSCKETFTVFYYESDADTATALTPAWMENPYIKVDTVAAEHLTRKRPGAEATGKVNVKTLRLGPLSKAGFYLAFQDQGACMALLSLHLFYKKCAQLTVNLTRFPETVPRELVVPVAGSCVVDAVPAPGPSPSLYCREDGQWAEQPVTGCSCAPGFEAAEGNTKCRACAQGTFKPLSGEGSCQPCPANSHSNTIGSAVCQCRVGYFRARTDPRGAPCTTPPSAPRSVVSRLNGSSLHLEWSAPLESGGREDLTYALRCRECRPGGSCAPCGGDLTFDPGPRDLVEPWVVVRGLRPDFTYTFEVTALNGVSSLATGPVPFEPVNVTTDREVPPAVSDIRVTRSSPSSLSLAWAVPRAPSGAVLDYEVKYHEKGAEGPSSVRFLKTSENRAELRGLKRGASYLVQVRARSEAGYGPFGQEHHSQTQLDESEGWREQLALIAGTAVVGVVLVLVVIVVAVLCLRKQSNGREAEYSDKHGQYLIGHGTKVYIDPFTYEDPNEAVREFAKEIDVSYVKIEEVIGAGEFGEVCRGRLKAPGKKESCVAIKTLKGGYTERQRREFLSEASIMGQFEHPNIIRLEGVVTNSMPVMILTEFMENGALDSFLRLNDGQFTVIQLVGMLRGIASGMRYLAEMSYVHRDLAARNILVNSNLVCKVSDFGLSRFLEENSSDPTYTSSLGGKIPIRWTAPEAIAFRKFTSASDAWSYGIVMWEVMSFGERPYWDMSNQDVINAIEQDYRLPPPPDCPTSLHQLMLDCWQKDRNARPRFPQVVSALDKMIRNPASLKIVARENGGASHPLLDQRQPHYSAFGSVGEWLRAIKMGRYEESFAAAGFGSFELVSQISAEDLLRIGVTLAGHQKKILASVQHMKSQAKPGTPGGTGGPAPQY
CYP2C19 act – increases human CYP2C19 enzyme activity. P33261. recombinant CYP2C19, luciferin-H EGE luminescence; hits give high values; 0 = fully inhibited enzyme, 1 = untreated enzyme. activation factor at 5 µM. 96,000 tested, under 10 active. AID 1025;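 active = activation factor of at least 2 at 5 µM in the primary screen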;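 note: 0 = wells with 2.5 mM tranylcypromine and 1 = vehicle-only wells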
CYP2C9 activ – CYP2C9 (human) activation; P11712; recombinant CYP2C9, luciferin-H conversion, luminescence; hits give high values; factor 1 = untreated enzyme, 0 = blocked; activation factor at 5 µM; 96,000 compounds, 1.4% hits; AID 1024;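 active = activation factor of 2 or more for CYP2C9 at a 5 µM dose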;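 note: 0 = sulfaphenazole-blocked wells and 1 = vehicle-only wells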
Starred values were filed as active, the others as inactive; x = not tested or not shown. Compounds with a hit are over-represented: about 27% of the library has one in this group of screens.

SMILES	CYP2C19 inhib	CYP2C9 inh	EphB4 antag	CYP2C19 act	CYP2C9 activ
COc1ccc(OC)c(N(CC(=O)Nc2cccnc2)S(=O)(=O)c2ccc(OC)c(OC)c2)c1	88.0*	90.1*	-7.5	0.1	0.1
COc1ccc(N2C(=O)NC(NC(=O)c3ccncc3)(C(F)(F)F)C2=O)cc1 (stereo not drawn)	35.3	55.1*	0.4	0.6	0.4
COc1ccccc1NC(=O)CSc1nnc(-c2ccccn2)n1Cc1ccco1	37.8	76.9*	-0.4	0.6	0.2
COCCCNC(=O)c1c(-c2ccccc2)noc1C	7.2	1.1	12.0	0.9	1
Cc1c(O)ccc(C(=O)COc2ccccc2F)c1O	69.2*	-1.6	-6.9	0.3	1
CNC(=O)C(Sc1nc(C)nc2c1oc1ccccc12)C(C)=O (stereo not drawn)	54.6*	61.3*	-1.8	0.5	0.4
COc1ccc(S(=O)(=O)N(C)CC(=O)NC2CC2)cc1	28.0	-149.8	0.3	0.7	2.5*
COc1ccccc1CNC(=O)CCn1c(=O)oc2ccccc21	71.9*	-43.3	-6.0	0.3	1.4
c1cc(CSc2nnc(-c3ccc4c(c3)OCO4)o2)ccn1	94.4*	87.3*	1.0	0.1	0.1
Cc1cc(=O)oc(C)c1C(=O)N1CCc2c([nH]c3ccccc23)C1C(C)C (stereo not drawn)	50.4*	18.9	-3.2	0.5	0.8
COc1ccccc1C1C(C(=O)NCc2ccccc2)=C(C)Nc2ncnn21 (stereo not drawn)	12.8	9.4	x	0.9	0.9
CC(C)CCn1nnnc1C(c1ccccc1)N1CCN(C)CC1 (stereo not drawn)	-3.8	9.9	x	1	0.9
COc1ccccc1NC(=O)c1cccc(NC(=O)c2ccco2)c1	2.2	-176.1	3.8	1	2.8*
CCCOc1cccc(C(=O)N(Cc2ccc(OC)c(OC)c2)C2CCS(=O)(=O)C2)c1 (stereo not drawn)	20.7	41.8	2.0	0.8	0.6
CCCCNC(=O)c1cc2c(=O)n3cccc(C)c3nc2n1C	2.8	-43.8	x	1	1.4
CCCNCC1COc2ccccc2O1 (stereo not drawn)	-9.8	-14.8	1.5	1.1	1.1
O=c1c(=NNc2ccccc2Cl)c(=O)c2ccccc12	60.3*	32.4	-6.5	0.4	0.7
CN(C(=O)c1cc2sccc2n1C)C1CCCCC1	73.9*	21.4	1.5	0.3	0.8
CCc1nc(SCC(=O)NCC2CCCO2)c2oc3ccccc3c2n1 (stereo not drawn)	76.6*	42.8	4.2	0.2	0.6
COc1ccc(S(=O)(=O)Cc2ccc(C(=O)N3CCN(c4ccccc4)CC3)o2)cc1	27.9	65.7*	x	0.7	0.3
C=CCn1c(Cc2cccs2)nnc1SCC(=O)Nc1ccc(OC)cc1	20.6	22.8	-5.2	0.8	0.8
O=C(NC1c2ccccc2-c2ccccc21)c1ccco1	39.4	34.8	0.0	0.6	0.7
Cc1cccc(NC(=O)CCc2ccc(S(=O)(=O)NC3CCCCC3)cc2)c1	15.1	59.5*	6.4	0.8	0.4
Cc1cc(Oc2ccccc2)nc(SCC(N)=O)n1	25.8	0.1	-3.7	0.7	1
COCc1nnc(NC(=O)CCCCCN2C(=O)c3ccccc3C2=O)s1	10.7	63.4*	-4.9	0.9	0.4
SMILES	CYP2C19 inhib	CYP2C9 inh	EphB4 antag	CYP2C19 act	CYP2C9 activ
O=C(Nc1nccs1)c1ccc(COc2ccc(Cl)cc2)o1	-13.4	-9.5	1.9	1.1	1.1
Cc1ccc(S(=O)(=O)N2CCN(CC(=O)NC3CCCc4ccccc43)CC2)c(C)c1 (stereo not drawn)	51.6*	-3.9	-2.1	0.5	1
COc1ccc(N(CC(=O)Nc2cc(Cl)ccc2OC)S(=O)(=O)c2c(C)noc2C)cc1	90.2*	89.0*	-2.2	0.1	0.1
COc1ccc(OC)c(CN2CCCC(C(=O)N3CCCCC3)C2)c1 (stereo not drawn)	9.6	3.4	-1.3	0.9	1
COCCCNc1nc2ccccc2nc1NS(=O)(=O)c1cccs1	5.5	94.0*	3.4	0.9	0.1
CC1CCCC(C)N1C(=O)CSc1nnc(-c2cccs2)o1 (stereo not drawn)	84.2*	47.7	-2.9	0.2	0.5
Cc1[nH]c(C)c2c(=O)n(-c3ccccc3)ncc12	6.5	3.5	-4.4	0.9	1
COC(=O)c1c(NC(=O)CSc2nnnn2-c2ccccc2)sc2c1CCCC2	31.6	71.5*	-5.8	0.7	0.3
CCOc1cc(/C=C2\C(=O)N(c3ccc(C(N)=O)cc3)N=C2C)ccc1OC(=O)c1cccs1	67.1*	25.4	1.2	0.3	0.7
Cc1ccc(-c2cc(-c3nnc(SCC(=O)NCC(C)C)n3N)c3ccccc3n2)cc1	38.9	78.2*	6.5	0.6	0.2
COCCN1C(=O)C(CC(=O)Nc2ccccc2)SC1=Nc1ccc(OC)cc1 (stereo not drawn)	55.6*	81.2*	-4.8	0.4	0.2
c1ccc(OCc2nn3c(-c4ccncc4)nnc3s2)cc1	99.2*	79.5*	x	0	0.2
Cn1c(=O)c2c(SCC(=O)c3ccccc3)nc(C3CC3)nc2n(C)c1=O	-19.2	4.9	-0.5	1.2	1
CCOC(=O)c1cn2cccnc2n1	9.5	4.1	-10.8	0.9	1
CC1CCN(C(=O)c2ccc3c(c2)OCCO3)CC1	43.8	3.5	2.0	0.6	1
CCc1ccccc1NS(=O)(=O)c1ccc(SC)cc1	80.8*	0.2	-6.2	0.2	1
CNC(=S)NNC(=O)c1cccn(Cc2cccc(Cl)c2)c1=O	2.8	-1.2	-5.0	1	1
Cc1ccc(/C=C/C(=O)c2cc(Br)ccc2OC(=O)c2ccco2)cc1	83.2*	75.6*	9.2	0.2	0.2
CC1CCCCN1CCNC(=O)c1cnn2ccccc12 (stereo not drawn)	-8.6	28.1	-2.4	1.1	0.7
COC1(c2cc(-c3ccccc3)nc(N)n2)CCCCC1	53.4*	31.6	6.7	0.5	0.7
O=c1c(Oc2ccccc2Br)c(C(F)(F)F)oc2c(CN3CCCC3)c(O)ccc12	x	-0.5	8.0	x	1
Cc1ccc(NC(=O)CSCc2c(C)noc2C)cc1C	93.7*	48.1	1.1	0.1	0.5
CCn1c2ccccc2c2cc(NC(=O)CSc3nnc(-c4ccc(OC)c(OC)c4)n3N)ccc21	40.4	6.5	-0.6	0.6	0.9
CC(NC(=O)Nc1ccc2c(c1)OCO2)C1CCCO1 (stereo not drawn)	29.6	37.4	-9.3	0.7	0.6
COc1ccc(CCNC(=O)C2CC(c3cccc([N+](=O)[O-])c3)=NO2)cc1 (stereo not drawn)	16.7	24.0	-1.8	0.8	0.8
CCOC(=O)c1c(N)sc(C(=O)N(C)C)c1CN1CCOCC1	-5.3	14.6	6.1	1.1	0.9
